Data from PubChem BioAssay.
Calls of active or inactive are those of the source. Unless noted, how the calls were made is not given here.

Legend:
[1] = tested on: Wnt5a (protein binding on small-molecule microarray); experiment: Wnt5a binders on small-molecule microarray, primary screen, biophysical, 635/667 nm fluorescence (AID 1142); details: 635 nm fluorescence, higher = more signal;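 further: fluorescence read at 667 nm with signal to noise per printed feature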
[2] = cell viability in Huh7 cells, primary screen, cytotoxicity control for HCV replication inhibitor project, CellTiter-Glo luminescence, basal, 48 h (AID 1143); details: Huh7 HCV replicon, higher = more signal, called active from +8 up or from −8 down;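 further: Huh7 hepatoma cells carrying a hepatitis C replication reporter with no stimulus; test concentration not given here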
[3] = P. aeruginosa biofilm formation inhibitors, primary screen, PAO1 strain, BacTiter-Glo luminescence, LB-PBS (AID 1144); details: 12 h, higher = more signal
[4] = CREB reporter modulators without forskolin, primary screen, cell-based, PC12, CRE-LacZ reporter, unstimulated (AID 1145); details: no forskolin, luminescence, 4.5 h, higher = more signal, called active from +8 up or from −8 down
[5] = CREB reporter modulators under forskolin, primary screen, cell-based, PC12, CRE-LacZ reporter, forskolin-stimulated (AID 1146); details: luminescence, 4.5 h, higher = more signal, called active from +8 up or from −8 down;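 further: PC12 cells with 6xCRE LacZ reporter stimulated by forskolin 10 µM; beta-galactosidase reporter signal reflecting CREB driven transcription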
[6] = target: Streptavidin (Streptomyces avidinii) (UniProt P22629); experiment: streptavidin binders on small-molecule microarray, primary screen, artefact control for SMM compound annotation, biophysical, 635/667 nm fluorescence (AID 1147); details: streptavidin binding, higher = more signal;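 further: signal reflects streptavidin binding to arrayed compounds as a control protein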
Chain of Streptavidin (Streptomyces avidinii) (P22629 whole entry, looked up): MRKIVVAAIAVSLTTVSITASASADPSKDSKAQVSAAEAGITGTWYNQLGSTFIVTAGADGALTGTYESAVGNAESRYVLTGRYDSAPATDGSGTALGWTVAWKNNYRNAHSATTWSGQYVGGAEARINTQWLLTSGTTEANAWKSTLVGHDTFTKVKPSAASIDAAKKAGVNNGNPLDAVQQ

[7] = small-molecule binders of probe aInhba, primary screen, biochemical, small-molecule microarray, 635/667 nm fluorescence (AID 1148); details: higher = more signal;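 further: score merges 667nm spot fluorescence with signal-to-noise for antibody binding to printed compounds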
Torsin-1A (Homo sapiens) [8] = target: Torsin-1A (Homo sapiens) (UniProt O14656); experiment: torsin A binders from cell lysate, primary screen, small-molecule microarray, wild-type, 635/667 nm (AID 1149); details: COS7 hTOR1A-WT lysate, 635 nm fluorescence, higher = more signal
Chain of Torsin-1A (Homo sapiens) (O14656 whole entry, looked up): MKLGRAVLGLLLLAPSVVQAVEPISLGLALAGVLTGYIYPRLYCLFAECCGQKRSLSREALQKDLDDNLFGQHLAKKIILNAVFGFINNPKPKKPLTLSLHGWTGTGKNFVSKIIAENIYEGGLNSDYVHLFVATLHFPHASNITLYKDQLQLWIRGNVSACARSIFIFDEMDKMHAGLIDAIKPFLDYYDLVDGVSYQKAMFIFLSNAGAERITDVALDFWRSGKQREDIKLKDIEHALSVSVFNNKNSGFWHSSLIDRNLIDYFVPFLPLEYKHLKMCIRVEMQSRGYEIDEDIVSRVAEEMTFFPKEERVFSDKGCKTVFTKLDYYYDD

Torsin-1A (Homo sapiens) [9] = target: Torsin-1A (Homo sapiens) (UniProt O14656); experiment: small-molecule binders of mutant TOR1A in lysate, primary screen, cell lysate, small-molecule microarray, COS7 lysate, 635/667 nm fluorescence (AID 1150); details: COS7 hTOR1A mutant lysate, 635 nm fluorescence, higher = more signal;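 further: score pools 667 nm emission and signal to noise measuring lysate protein binding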
[10] = tested on: Sonic hedgehog protein (Shh); experiment: small-molecule binders of Shh protein, primary screen, biochemical, small-molecule microarray, 635/667 nm fluorescence (AID 1151); details: small-molecule microarray binding, 635 nm fluorescence; higher = more signal;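 further: Shh protein binding to compounds spotted on small-molecule microarray slides; score combines spot fluorescence intensity with signal-to-noise across triplicate slides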
[11] = E. coli DRC41 culture turbidity changes, primary screen, E. coli filamentation inducer project, strain DRC41, OD650, 48 h (AID 1152);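 further: E. coli MC1000 strain DRC41 lacking acrAB efflux pump and sulA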; details: E. coli DRC41 (acrAB sulA), higher = more signal, called active from +8 up or from −8 down
[12] = small-molecule binders of probe aLefty1, primary screen, biochemical, small-molecule microarray, 635/667 nm fluorescence (AID 1153); details: higher = more signal;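 further: score merges spot fluorescence with signal-to-noise ratio from the scanned slide images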
[13] = PSAC antagonists in infected red cells, primary screen, cell-based, P. falciparum Indochina, OD700, 1 h (AID 1154); details: P. falciparum Indochina infected RBC osmotic lysis, higher = more signal, called active from +8 up or from −8 down
[14] = PSAC antagonists in infected red cells, primary screen, cell-based, P. falciparum Indochina, OD700, 2 h (AID 1155);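 further: lysis reports solute entry through the parasite surface anion channel PSAC; channel blockers reduce lysis of infected cells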; details: P. falciparum Indochina infected erythrocytes, osmotic lysis OD700; higher = more signal, called active from +8 up or from −8 down
[15] = osmotic lysis modulators in infected erythrocytes, primary screen, PSAC antagonist project, cell-based, P. falciparum Indochina, OD700, 3 h (AID 1156); details: higher = more signal, called active from +8 up or from −8 down
[16] = PSAC antagonists in infected red cells, primary screen, cell-based, P. falciparum Indochina, OD700, 18 h (AID 1157); details: P. falciparum Indochina infected erythrocytes, osmotic lysis OD700, 18 h; higher = more signal, called active from +8 up or from −8 down
[17] = modulators of S6 phosphorylation in cells, primary screen, cell-based, A549, cytoblot, luminescence, serum-stimulated (AID 1158); details: A549 phospho-S6 cytoblot, 5 h, higher = more signal;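 further: serum-stimulated A549 lung adenocarcinoma cells; signal is phosphorylated S6 detected by cytoblot immunostaining with HRP secondary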
[18] = target: NADPH oxidase 2 (Homo sapiens) (UniProt P04839); experiment: NOX2-dependent H2O2 signal modulators, primary screen, NOX inhibitor project, cell-based, HEK293-NOX2, PMA-stimulated, Amplex Red fluorescence (AID 1159); details: 45 min, higher = more signal, called active from +8 up or from −8 down; further: test concentration not given here
Chain of NADPH oxidase 2 (Homo sapiens) (P04839 whole entry, looked up): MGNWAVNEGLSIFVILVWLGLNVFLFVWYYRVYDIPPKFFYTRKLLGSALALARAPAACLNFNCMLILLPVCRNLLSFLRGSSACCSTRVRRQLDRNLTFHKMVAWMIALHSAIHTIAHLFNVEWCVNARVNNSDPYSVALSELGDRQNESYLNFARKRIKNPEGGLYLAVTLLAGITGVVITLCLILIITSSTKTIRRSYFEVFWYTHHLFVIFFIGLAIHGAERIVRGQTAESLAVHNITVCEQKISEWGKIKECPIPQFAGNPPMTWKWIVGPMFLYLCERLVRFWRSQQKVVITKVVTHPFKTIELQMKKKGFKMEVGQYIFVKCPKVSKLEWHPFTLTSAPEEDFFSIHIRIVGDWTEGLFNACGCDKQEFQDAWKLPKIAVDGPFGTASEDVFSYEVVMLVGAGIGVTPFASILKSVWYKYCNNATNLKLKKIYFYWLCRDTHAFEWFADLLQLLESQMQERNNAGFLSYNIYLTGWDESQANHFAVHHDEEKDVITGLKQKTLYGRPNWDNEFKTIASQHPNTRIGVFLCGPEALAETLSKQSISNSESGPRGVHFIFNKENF

[19] = target: NADPH oxidase 4 (Homo sapiens) (UniProt Q9NPH5); experiment: NOX4-dependent H2O2 signal modulators, primary screen, NOX inhibitor project, cell-based, HEK293-NOX4, tetracycline-induced, Amplex Red fluorescence (AID 1160); details: 45 min, higher = more signal, called active from +8 up or from −8 down
Chain of NADPH oxidase 4 (Homo sapiens) (Q9NPH5 whole entry, looked up): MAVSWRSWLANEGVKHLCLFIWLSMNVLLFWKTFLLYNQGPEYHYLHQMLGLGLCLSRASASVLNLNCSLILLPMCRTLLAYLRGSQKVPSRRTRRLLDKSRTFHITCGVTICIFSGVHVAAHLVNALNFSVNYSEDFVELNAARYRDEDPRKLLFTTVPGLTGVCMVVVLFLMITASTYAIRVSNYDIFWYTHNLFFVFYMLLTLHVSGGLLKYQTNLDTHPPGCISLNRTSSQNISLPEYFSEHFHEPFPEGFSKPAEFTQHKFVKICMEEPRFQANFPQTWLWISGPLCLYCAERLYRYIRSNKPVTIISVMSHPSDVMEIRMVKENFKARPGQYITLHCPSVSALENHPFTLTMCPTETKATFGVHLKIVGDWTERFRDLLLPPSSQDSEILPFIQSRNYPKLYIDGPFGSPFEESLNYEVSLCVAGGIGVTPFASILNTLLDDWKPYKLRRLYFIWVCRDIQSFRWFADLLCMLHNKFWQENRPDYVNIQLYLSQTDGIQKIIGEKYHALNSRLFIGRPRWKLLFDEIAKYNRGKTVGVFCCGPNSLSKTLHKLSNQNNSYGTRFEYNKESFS

[20] = target: NADPH oxidase 5 (Homo sapiens) (UniProt Q96PH1); experiment: NOX5-dependent H2O2 signal modulators, primary screen, NOX inhibitor project, cell-based, HEK293-NOX5, Amplex Red fluorescence (AID 1161); details: HEK293-NOX5, ionomycin, 45 min, higher = more signal
Chain of NADPH oxidase 5 (Homo sapiens) (Q96PH1 whole entry, looked up): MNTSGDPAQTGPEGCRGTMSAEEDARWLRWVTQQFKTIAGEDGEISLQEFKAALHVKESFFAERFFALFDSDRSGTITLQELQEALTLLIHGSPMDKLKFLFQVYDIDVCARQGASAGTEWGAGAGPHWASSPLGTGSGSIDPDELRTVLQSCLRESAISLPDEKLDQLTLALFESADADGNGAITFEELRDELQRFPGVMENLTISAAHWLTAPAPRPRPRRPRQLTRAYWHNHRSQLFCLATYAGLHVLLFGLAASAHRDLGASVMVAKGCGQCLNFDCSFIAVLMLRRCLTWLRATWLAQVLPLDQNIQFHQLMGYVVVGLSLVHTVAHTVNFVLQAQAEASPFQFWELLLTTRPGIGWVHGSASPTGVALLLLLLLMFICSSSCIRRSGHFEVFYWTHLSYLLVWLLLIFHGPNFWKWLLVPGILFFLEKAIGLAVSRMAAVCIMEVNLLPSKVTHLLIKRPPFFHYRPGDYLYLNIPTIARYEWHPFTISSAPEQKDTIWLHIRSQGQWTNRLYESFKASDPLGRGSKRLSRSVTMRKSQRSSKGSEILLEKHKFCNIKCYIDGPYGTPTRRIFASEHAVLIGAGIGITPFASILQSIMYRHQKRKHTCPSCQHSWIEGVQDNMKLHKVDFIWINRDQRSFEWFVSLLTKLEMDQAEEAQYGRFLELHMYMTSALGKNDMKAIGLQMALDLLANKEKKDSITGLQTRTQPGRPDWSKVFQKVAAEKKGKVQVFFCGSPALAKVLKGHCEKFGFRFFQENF

| SMILES | composite z-score [1] | z-score [2] | z-score [3] | z-score [4] | z-score [5] | composite z-score [6] | composite z-score [7] | composite z-score (Torsin-1A (Homo sapiens) [8]) | composite z-score (Torsin-1A (Homo sapiens) [9]) | composite z-score [10] | z-score [11] | composite z-score [12] | z-score [13] | z-score [14] | z-score [15] | z-score [16] | z-score [17] | z-score [18] | z-score [19] | z-score [20] |
| --- | --- | --- | --- | --- | --- | --- | --- | --- | --- | --- | --- | --- | --- | --- | --- | --- | --- | --- | --- | --- |
| O=C1O[C@@H](c2ccccc2)[C@@H](c2ccccc2)N2[C@@H](c3ccc(OCCO)cc3)[C@]3(C(=O)Nc4ccc(C#CC5=CCCCC5)cc43)[C@@H](C(=O)NC[C@H](O)c3ccccc3)[C@H]12 | 0.771 | -3.51 (inactive) | -0.209 (inactive) | -0.329 (inactive) | -0.239 (inactive) | 1.5 | 0.853 | 0.411 | 1.01 | 1.38 | -0.836 (inactive) | 1.38 | 1.96 (inactive) | 0.982 (inactive) | -0.607 (inactive) | 0.381 (inactive) | -0.164 | 1.61 (inactive) | 0.433 (inactive) | 0.469 |
| C=CCNC(=O)[C@@H]1[C@H]2C(=O)O[C@H](c3ccccc3)[C@H](c3ccccc3)N2[C@H](c2ccccc2OCCO)[C@@]12C(=O)Nc1ccc(C#CCCO)cc12 | 0.27 | -3.75 (inactive) | -1.2 (inactive) | -1.7 (inactive) | -1.17 (inactive) | -0.158 | 0.0111 | 0.188 | 0.527 | 2.03 | -2.32 (inactive) | -0.674 | 5.68 (inactive) | 1.15 (inactive) | 0.206 (inactive) | 0.778 (inactive) | 0.0309 | 0.734 (inactive) | 0.627 (inactive) | 0.849 |
| C=C(COC)C(=O)CC[C@@H](OC(C)=O)c1cccc(OCCO)c1 | -0.124 | -0.3 (inactive) | 0.423 (inactive) | 3.3 (inactive) | 2.95 (inactive) | -1.07 | -0.128 | 0.672 | -0.708 | 0.358 | 0.0328 (inactive) | -0.152 | 4.13 (inactive) | 1.11 (inactive) | 0.864 (inactive) | 0.529 (inactive) | -0.487 | 0.212 (inactive) | -1.01 (inactive) | -1.06 |
| [N-]=[N+]=Nc1ccccc1C[C@@]1(C(=O)NCCN2CCOCC2)N=C(c2ccc(OCCCO)cc2)O[C@@H]1c1ccccc1N=[N+]=[N-] | 0.734 | -4.82 (inactive) | 1.52 (inactive) | 0.512 (inactive) | -1.83 (inactive) | 0.425 | 0.518 | 0.801 | -0.283 | 0.201 | -0.374 (inactive) | 0.632 | 30.8 (active) | 30.8 (active) | 2.72 (inactive) | 2.78 (inactive) | -0.26 | -2.91 (inactive) | -0.157 (inactive) | -1.6 |
| CCCCN1CC=CC23O[C@@H]4/C=C\CCC(C)OC(=O)C4[C@H]2C(=O)N(CCCO)[C@@H]3C1=O (stereo not given in full) | -0.636 | -0.183 (inactive) | 1.21 (inactive) | 0.0605 (inactive) | 0.0507 (inactive) | -0.774 | -0.247 | -1.54 | -1.15 | -0.36 | 0.323 (inactive) | 0.0494 | 0.591 (inactive) | -0.0611 (inactive) | -0.23 (inactive) | 0.408 (inactive) | -0.118 | 1.1 (inactive) | -1.84 (inactive) | 0.861 |
| NC(=O)NCC#Cc1ccc2c(c1)[C@]1(C(=O)N2)[C@H](C(=O)N2CCN(c3ncccn3)CC2)[C@H]2C(=O)O[C@H](c3ccccc3)[C@H](c3ccccc3)N2[C@@H]1c1ccc(O)cc1 | 0.364 | -0.0243 (inactive) | 0.407 (inactive) | -0.467 (inactive) | -0.43 (inactive) | 0.328 | -0.352 | 0.0312 | 0.377 | 0.905 | -1.08 (inactive) | 0.141 | -0.362 (inactive) | -0.136 (inactive) | 0.174 (inactive) | -0.302 (inactive) | 0.435 | 1.13 (inactive) | 0.162 (inactive) | 0.437 |
| C=C(COC)/C(=C/C[C@H](OC(=O)c1ccncc1)c1ccc(CO)o1)c1cnc2ccccc2c1 | 0.304 | 0.114 (inactive) | -0.268 (inactive) | 0.303 (inactive) | -0.499 (inactive) | 1.16 | -0.0933 | 0.299 | 0.732 | 2.07 | -0.504 (inactive) | 0.213 | 6.19 (inactive) | 0.807 (inactive) | 1.35 (inactive) | 0.307 (inactive) | -0.959 | 1.13 (inactive) | -0.163 (inactive) | -0.377 |
| COC(=O)C1=CC(CCCO)=CC(c2cccs2)N(C)C=C1C(=O)OC (stereo not given) | -0.149 | -0.786 (inactive) | 0.321 (inactive) | -0.285 (inactive) | -0.217 (inactive) | 0.0877 | 0.0485 | -0.186 | 1.04 | -0.369 | -0.35 (inactive) | 0.147 | 2.47 (inactive) | 0.596 (inactive) | 0.148 (inactive) | 0.426 (inactive) | -0.481 | 0.467 (inactive) | -1.36 (inactive) | 0.931 |
